# According to PubChem BioAssay:
# Unmarked numbers belong to inactive results.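 The calls were made as follows: active = differentiation response of at least 50%, scaled between solvent and reference control, from cells with both markers; inactive = the rest.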
# Assay: promoters of myeloid differentiation in arrested cells, primary screen, cell-based, GFP/MAC1 double positive, flow cytometry, validation set (AID 588685);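 also: compound exposure lasts four days before antibody staining and flow analysis; 0% = DMSO wells and 100% = 5 µM fulvestrant positive control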
# Conditions: ER-HoxA9 marrow cells, hits give high values, normalized: vehicle 0, fulvestrant 100
row,SMILES,differentiation response
1,CC(C)(C)OC(=O)N1CC(O)CC1C(=O)OCC(=O)c1ccc(Cl)cc1 (configuration not stated),8.06%
2,O=C(O)c1ccc(OCCn2ccnc2)cc1,2.74%
3,CCOc1ccc2ccccc2c1CNc1nnnn1C,13.9%
4,COc1ccccc1N1C(=O)C2CC(C)=C(C)CC2C1=O (configuration not stated),-3.4%
5,Cc1coc2c1c(C)cc1oc(=O)c(Cc3ccccc3)c(C)c12,-8.96%
6,COc1cc2c3c(c1)C(C)CC(C)(C)N3C(=O)C2=O (configuration not stated),1.64%
7,NS(=O)(=O)c1cc2c(cc1Cl)NCNS2(=O)=O,-11.9%
8,O=C(O)C1Cc2ccccc2CN1S(=O)(=O)c1ccccc1 (configuration not stated),2.4%
9,COc1cccc(C2CC(=O)C3=C(C2)Nc2ccccc2N(C(=O)CCC(=O)O)C3c2ccc(F)cc2)c1 (configuration not stated),-1.64%
10,CCC(C(=O)Nc1ccc2c(c1)OCCO2)c1ccccc1 (configuration not stated),-10.4%
11,COc1ccc(C2C(C(=O)c3ccco3)=C(O)C(=O)N2CC2CCCO2)cc1 (configuration not stated),-5.62%
12,C=CCNC(=O)c1ccc(-c2cccc([N+](=O)[O-])c2)o1,6.49%
13,CC12CCC(C(=O)N(CCC#N)CCC#N)(CC1=O)C2(C)C (configuration not stated),2.4%
14,CC(=O)c1c(C)c(C)c2n1CCn1c(C)ccc1-2,-5.97%
15,COc1cc2cc(C)nc(Cc3cccc4ccccc34)c2cc1OC,4.21%
16,Cc1oc2cc(O)cc(O)c2c(=O)c1-c1ccc2c(c1)OCCCO2,12%
17,O=CNC1CCCc2c1[nH]c1ccc(Cl)cc21 (configuration not stated),8.06%
